Reference: PubChem BioAssay AID493194 (Broad Institute, 2011)
Results with a measured potency or affinity are listed apart. Records with an inconclusive call do not appear.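 The calls were made as follows: active = a valid curve of falling signal whose half-effect concentration is at most ten times the top tested dose; inconclusive = flat curve at 30 to 70% inhibition, or poor fit; inactive = signal rise, flat within 30%, or potency beyond limit.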

What follows are compounds tested against Scavenger receptor class B member 1 (Mus musculus) (UniProt Q61009) (assay: inhibitors of SR-BI mediated HDL lipid uptake, dose response, ldlA[mSR-BI] cells, fluorescence, cherry pick (AID 493194;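 also: CHO cells lacking LDL receptor and overexpressing mouse SR-BI; cellular uptake of fluorescently labeled HDL measured as cell fluorescence; 0% = median of neutral control wells and -100% = median of positive control wells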)). Conditions: CHO ldlA[mSR-BI] DiI-HDL uptake fluorescence, 3 h; series mostly up to 35 µM; activity change, negative = inhibition: at the top concentration.
Chain of Scavenger receptor class B member 1 (Mus musculus) (Q61009 whole entry, looked up): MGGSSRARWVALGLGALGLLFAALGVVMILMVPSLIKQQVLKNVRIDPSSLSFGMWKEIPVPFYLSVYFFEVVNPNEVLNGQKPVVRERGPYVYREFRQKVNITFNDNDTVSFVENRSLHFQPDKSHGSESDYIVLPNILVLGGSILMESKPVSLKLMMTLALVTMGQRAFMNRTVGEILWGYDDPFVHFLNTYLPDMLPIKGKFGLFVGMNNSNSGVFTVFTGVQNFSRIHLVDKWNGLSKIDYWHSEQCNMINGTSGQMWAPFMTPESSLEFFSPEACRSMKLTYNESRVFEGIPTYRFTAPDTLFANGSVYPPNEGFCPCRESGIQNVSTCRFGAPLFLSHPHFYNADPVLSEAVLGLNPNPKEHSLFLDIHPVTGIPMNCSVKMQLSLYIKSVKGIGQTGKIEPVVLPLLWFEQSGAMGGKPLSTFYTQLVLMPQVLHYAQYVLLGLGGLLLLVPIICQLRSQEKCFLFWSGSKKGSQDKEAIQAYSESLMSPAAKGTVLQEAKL

Activity change, negative = inhibition, inactive:
O=C(NNc1c(F)c(F)cc(F)c1F)C1CCN(S(=O)(=O)c2ccccc2F)CC1 -3.65%, COc1ccccc1CCc1nnc(CCC(=O)N(C)Cc2cccc3cnccc23)o1 -20.7%, Cc1cc(C)c(C)c(S(=O)(=O)N2CCN(CC(=O)NC(=O)NCc3ccccc3)CC2)c1C -0.05%, Cc1ccc(C)c(NC(=O)c2ccc3c(c2)N(Cc2ccc(F)cc2)C(=O)CS3=O)c1 (stereo not drawn) 6.93%, Cc1ccc(NS(=O)(=O)c2ccc(C(=O)NNC(=O)c3ccccc3O)cc2)cc1 14.7%, COc1cccc(-c2csc(N3CCN(C(=O)NC45CC6CC(CC(C6)C4)C5)CC3)n2)c1 -5.28%, Cc1c(C(=O)CN2CCCC(C)(C)C2)c2ccccc2n1C 34.2%, Cc1ccc2nc(-c3ccccc3)cc(C(=O)N3CCN(c4ccccc4O)CC3)c2c1 -7.75%, Cc1cc(C)nc(Nc2n[nH]c(-c3ccc(C(C)(C)C)cc3)n2)n1 -50.8%, CCCCC(=O)Nc1nc(C)c(-c2csc(Nc3ccc(Cl)cc3)n2)s1 4.32%, O=C(Nc1ncc(Cc2cccc(C(F)(F)F)c2)s1)c1ccc(-c2cccc([N+](=O)[O-])c2)o1 -9.44%, CCN(CC)C(=O)c1cccc(NC(=O)c2cc(C3CC3)nc3c2cnn3C(C)C)c1 -26.8%, CCOc1cc2c3c(c1)C1(C(=O)N3C(C)(C)CC2C)C(C#N)=C(N)N2C(=C1C#N)Nc1ccccc12 (stereo not drawn) 4.74%, COc1cc(NC(=O)c2cc(-n3cnnc3)ccc2Cl)cc(OC)c1 20%, CC[C@H](C)[C@H](NC(=O)c1ccc(Cl)cc1)C(=O)OCC(=O)c1ccc2c(c1)NC(=O)CO2 -32%, COC(=O)c1cc2c(ccn2-c2ccc(F)cc2)n1Cc1ccc(C#N)cc1 -6.08%, Cc1cccc(Nc2ccccc2C(=O)OCC(=O)N(C)C2CCS(=O)(=O)C2)c1C (stereo not drawn) -26.6%, CCOc1ccc(NC(=O)CN2CCN(CC(=O)Nc3ccc(OC)cc3)CC2)cc1 87.5%, COc1ccc(CNC(=O)C(c2ccc(C)cc2)N(Cc2cccs2)C(=O)c2ccc3c(c2)OCCO3)cc1 (stereo not drawn) 11%, CC(=O)c1ccc(N2CCN(C(=O)/C=C/c3ccc(S(=O)(=O)NCc4ccco4)cc3)CC2)cc1 -2.67%, COc1ccc(NC(=O)CN2CCN(CC(=O)Nc3ccc(OC)c(OC)c3)CC2)cc1 -35.5%, Clc1ccc(Cn2nnc(-c3ccc(N4CCOCC4)cc3)n2)cc1 28.1%, O=C(CN1CCN(CC(=O)Nc2ccc3c(c2)OC2(CCCCC2)O3)CC1)Nc1cccc(F)c1 2.55%, Cc1ccc(-c2cc(C(F)F)n3ncc(C(=O)N4CCN(c5cccc(C)c5C)CC4)c3n2)cc1 10.1%, CCCC(=O)N1c2ccc(-c3csc(N)n3)cc2CC1C (stereo not drawn) -43.6%, CCCCC(c1nnnn1CC1CCCO1)N1CCN(c2cc(Cl)ccc2C)CC1 (stereo not drawn) -10.9%, Cc1nn(Cc2ccccc2)c(C)c1NC(=O)c1cc2nc(-c3ccco3)cc(C(F)(F)F)n2n1 -9.64%, CC(=O)c1ccc(N2CCN(C(=O)c3cc(-c4cccnc4)nc4ccc(Br)cc34)CC2)cc1 3.24%, c1ccc(COn2c(-c3ccccc3)nc3c2CCc2nonc2-3)cc1 -12.6%, COc1ccc(CCNC(=O)c2ccc3c(c2)N(Cc2ccc(F)cc2)CCS3)c(OC)c1 3.53%, CCNc1nc(Cl)nc(-c2cn(-c3ccccc3)c3ccccc23)n1 -14.1%, O=C(C[C@@H]1C/C=C\C[C@H](NC(=O)OCC2c3ccccc3-c3ccccc32)C(=O)O[C@H](c2ccccc2)CNC1=O)NCCO -1.21%, CSc1ccccc1OCc1cc(C(=O)N(C)Cc2c(C)n[nH]c2C)no1 -51.2%, CCOc1ccc(OCCSc2nc3ccccc3n2CC(=O)O)cc1 51.5%, C[C@@H]1COC(=O)[C@H](NC(=O)OCC2c3ccccc3-c3ccccc32)C/C=C\C[C@@H](CC(=O)N[C@H](CO)Cc2ccccc2)C(=O)N1 -0.07%, Cc1cccc(N2CCN(C(=O)Cn3cccc3C(=O)c3ccccc3)CC2)c1C -20.2%, CC(=O)Oc1ccc(C(=O)Cc2ccc3ccccc3n2)c(O)c1C -1.92%, CC[C@]12c3[nH]c4cc(-c5ccco5)ccc4c3CCN1C(=O)[C@@H](CC(=O)NCc1ccc(OC)c(OC)c1)C[C@@H]2C(=O)N1CCN(C(=O)c2ccco2)CC1 -27.9%
